In publication PMC4336329 (PLoS ONE, 2015):
About 14,000 (4.5%) of roughly 310,000 compounds showed an effect of 50% or more. Effects have a minus sign here. Many of the other results were omitted from the sample, so strong results are more common in it than they were.

The compounds below were run against human ether-à-go-go-related gene (hERG) potassium channel (human, UniProt Q12809) (assay: primary screen, population patch clamp on CHO cells stably expressing hERG; higher = less effect of the substance).
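Note: peak tail current of the secondary pulse compared with the same well before compound.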

human ether-à-go-go-related gene (hERG) potassium channel, sequence (Q12809 whole entry, looked up): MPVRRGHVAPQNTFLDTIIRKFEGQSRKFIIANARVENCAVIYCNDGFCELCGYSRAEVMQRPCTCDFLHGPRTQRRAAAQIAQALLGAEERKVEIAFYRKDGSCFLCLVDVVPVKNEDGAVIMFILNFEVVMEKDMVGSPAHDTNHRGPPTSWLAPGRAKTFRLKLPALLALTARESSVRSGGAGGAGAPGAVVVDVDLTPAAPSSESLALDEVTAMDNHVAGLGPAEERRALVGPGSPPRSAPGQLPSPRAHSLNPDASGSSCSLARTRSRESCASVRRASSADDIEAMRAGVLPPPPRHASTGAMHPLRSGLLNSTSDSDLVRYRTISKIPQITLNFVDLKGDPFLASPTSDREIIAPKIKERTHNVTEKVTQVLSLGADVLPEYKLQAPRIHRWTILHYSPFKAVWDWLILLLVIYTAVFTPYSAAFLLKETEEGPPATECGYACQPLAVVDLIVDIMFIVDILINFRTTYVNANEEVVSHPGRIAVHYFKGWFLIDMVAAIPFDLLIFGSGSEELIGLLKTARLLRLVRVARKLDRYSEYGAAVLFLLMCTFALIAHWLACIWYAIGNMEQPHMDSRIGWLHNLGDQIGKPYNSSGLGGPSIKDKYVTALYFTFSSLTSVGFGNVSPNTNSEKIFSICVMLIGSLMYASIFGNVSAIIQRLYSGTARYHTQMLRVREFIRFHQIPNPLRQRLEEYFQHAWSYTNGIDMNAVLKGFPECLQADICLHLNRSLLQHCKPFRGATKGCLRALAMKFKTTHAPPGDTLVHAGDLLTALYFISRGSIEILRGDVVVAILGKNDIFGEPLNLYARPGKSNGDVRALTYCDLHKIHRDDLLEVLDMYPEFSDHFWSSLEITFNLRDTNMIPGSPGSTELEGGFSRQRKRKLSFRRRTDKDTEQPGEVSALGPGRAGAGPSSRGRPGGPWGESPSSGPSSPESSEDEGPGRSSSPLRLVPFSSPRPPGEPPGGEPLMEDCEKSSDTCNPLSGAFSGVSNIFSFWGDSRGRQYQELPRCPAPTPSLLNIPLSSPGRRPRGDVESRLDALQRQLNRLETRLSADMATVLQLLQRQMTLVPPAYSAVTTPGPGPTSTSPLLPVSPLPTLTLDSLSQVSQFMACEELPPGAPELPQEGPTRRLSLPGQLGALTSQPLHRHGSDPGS

| Structure (SMILES) | hERG current change (%, negative = inhibition) at 10uM |
| --- | --- |
| Cc1ccc(O)c(N=NC2=C(O)CC(C)(C)CC2=O)c1 | 3.16% |
| CC(NC(=O)c1c(F)cccc1Cl)c1ccc(-n2ccnc2)cc1 (centres unmarked) | -27% |
| CCOC(=O)c1ccc(N2C(=O)c3n[nH]c(C)c3C2c2cccnc2)cc1 (centres unmarked) | -17.2% |
| Fc1ccc(C(c2nnnn2Cc2ccccc2)N2CCSCC2)cc1 (centres unmarked) | -2.85% |
| COc1ccccc1C(O)P(=O)(OCC(C)C)c1ccc(N(C)C)cc1 (centres unmarked) | -0.204% |
| CCCn1c(=O)c(C(=O)Nc2ncccc2O)c(O)c2ccccc21 | 11.1% |
| Cc1ccc2oc(=O)c3cnn(CC(=O)N(CCCN4CCOCC4)Cc4ccco4)c3c2c1 | -57.5% |
| Cc1ccc(OCC(=O)N2CCN(c3nnc(-c4ccccc4)c4ccccc34)CC2)cc1 | -61.5% |
| CCn1c(=O)c(C(=O)NCc2cccnc2)c(O)c2ccccc21 | -56.4% |
| CC(C)c1ccccc1OCCCCCN1CCOCC1 | -13.5% |
| O=C(O)CSc1cc(C(F)(F)F)nc(-c2ccccn2)n1 | 5.55% |
| CC(=O)Nc1ccc(S(=O)(=O)N(CC(=O)O)Cc2ccccc2)cc1 | -12.6% |
| O=C(CN1CCN(Cc2ccccc2F)C1=O)NCCc1ccc(Cl)cc1 | -52.8% |
| O=C(OCC(=O)N1CCc2ccccc2C1)c1ccc(OC(F)F)cc1 | -80.2% |
| O=C(Cn1c2ccccc2c2nc3n(c(=O)c21)CCS3)Nc1ccccc1C(F)(F)F | 15.1% |
| Cc1ccc(OCc2cc(C(=O)N3CCCCCCC3)no2)cc1C | 3.22% |
| CCOC(=O)C1CCN(CCC(=O)Nc2cccc(Cl)c2)CC1 | -67.1% |
| CCOCCCN(C(=O)c1snc(C(N)=O)c1N)C(C(=O)NC1CCCC1)c1ccc(O)cc1 (centres unmarked) | 3.52% |
| Cc1nc2c(C(=O)N3CCN(c4ccccn4)CC3)cnn2c(C)c1Cc1cccc(Cl)c1 | -43.4% |
| c1coc(CNc2nc3ccccc3s2)c1 | 11.1% |
| CC1(NC(=S)Nc2ccccc2)CCS(=O)(=O)C1 (centres unmarked) | 13.8% |
| c1cc(-c2cn(C[C@H]3CC[C@@H]([C@@H]4CC[C@H](Cn5cc(-c6ccsc6)nn5)O4)O3)nn2)cs1 | -75.5% |
| Cn1c(N2CCN(S(=O)(=O)c3ccc(Cl)cc3)CC2)nc2ccccc21 | -34% |

| Structure (SMILES) | hERG current change (%, negative = inhibition) at 10uM |
| --- | --- |
| COc1ccc(NC(=O)c2cccc3c2C(=O)N(CC2CCCO2)C3)cc1OC (centres unmarked) | -17.9% |
| CC1=C(C(=O)Nc2ccccn2)C(c2ccc(F)cc2)n2ncnc2N1 (centres unmarked) | -13.1% |
| CC(C(=O)Nc1ccc(C#N)cc1)N(C)Cc1cccs1 (centres unmarked) | -56.7% |
| CC1NC(=O)N(C)[C@@H]2NC(=O)N(C)C(c3ccc([N+](=O)[O-])cc3)[C@@H]12 (some centres unmarked) | 7.29% |
| COC(=O)C1=C(c2cccc(C#N)c2)C[C@@H]2CC[C@H]1N2C(=O)N1CCC(C)CC1 | -17.1% |
| COc1ccc(NC(=O)C2C(=O)N(C)C3(C)CC2c2ccccc2O3)cc1 (centres unmarked) | -13.5% |
| Fc1ccc(Br)cc1C1C=C(c2ccc(Br)s2)Nc2ncnn21 (centres unmarked) | 9% |
| CN(C(=O)CN1CCN(c2ccc([N+](=O)[O-])cn2)CC1)c1ccccc1 | -49.1% |
| CC(=O)c1cccc(OCc2cc(C(=O)NC(C)Cc3cccnc3)no2)c1 (centres unmarked) | -6.23% |
| N#C/C(=C/c1ccc(N2CCOCC2)c([N+](=O)[O-])c1)C(N)=O | -39.8% |
| Cc1cc(C)nc(SCC(=O)N/N=C/c2ccc3c(c2)OCO3)n1 | 8.05% |
| COc1ccc(CN2CCN(Cc3csc(C(C)=O)c3)CC2CCO)c(C)c1C (centres unmarked) | -58.1% |
| COc1ccc(OC)c(CNCCc2ccc(OC)c(OC)c2)c1.O=C(O)C(=O)O | 5.38% |
| CN(C)/C=C/C(=O)c1ccc2noc(-c3ccc(F)cc3)c2c1 | -9.41% |
| COc1cc(/C=N/NC(=O)c2nnn(-c3nonc3N)c2C(C)C)ccc1O | -2.72% |
| CC1=C/C(=N\NC(=O)c2ccc(O)cc2)CC1 | 20.8% |
| Cc1sc2nc(CSCC(=O)Nc3c(F)cccc3F)[nH]c(=O)c2c1C | 7.01% |
| Cc1cccc(NC(=S)N(C)Cc2cn(C)c3ccccc23)c1 | -7.49% |
| O=[N+]([O-])c1ccc(-c2ccc(S(=O)(=O)N3CCOCC3)cc2)cc1 | -29.8% |
| COc1ccc(OC)c(S(=O)(=O)N2CCCC(C(=O)N3CCOCC3)C2)c1 (centres unmarked) | 20.5% |
| CC1CC(C)CN(CCCNC(=O)C2CCN(c3ncnc4c3sc3cccc(F)c34)CC2)C1 (centres unmarked) | -65.8% |
| COc1ccc(C(=O)Nc2ccc3nc(N4CCCCC4)cc(C)c3c2)cc1OC | -56.8% |
| COCC(C)NC(=O)C(C)Oc1ccccc1 (centres unmarked) | 12% |

| Structure (SMILES) | hERG current change (%, negative = inhibition) at 10uM |
| --- | --- |
| CCCCC(NC(C)=O)c1nc2ccccc2[nH]1 (centres unmarked) | 23.1% |
| CCCC(C)C(=O)Nc1ccccc1C(=O)OCC (centres unmarked) | -4.39% |
| CCCCCCOc1ccc(N2C(=O)CC(N3CCN(CCN=CC4C(=O)CC(C)(C)CC4=O)CC3)C2=O)cc1 (centres unmarked) | -32.5% |
| Cc1ccc(S(=O)(=O)N2CCN(c3ncccn3)CC2)cc1C | 13.9% |
| Cc1ccc(C(=O)N(CCCN(C)C)c2nc3ccc(Cl)cc3s2)cc1C.Cl | -56.4% |
| CCS(=O)(=O)Nc1cccc(C2=NN(S(=O)(=O)CC)C(c3ccccc3)C2)c1 (centres unmarked) | 1.69% |
| CN(CCc1ccccc1)C1CCCN(C(=O)Cn2cccn2)C1 (centres unmarked) | -1.49% |
| Cc1ccc(S(=O)(=O)Nc2ccnc3ccccc23)cc1 | -4.28% |
| CCOC(=O)c1oc2ccccc2c1NC(=O)COc1ccc(F)cc1 | 14% |
| O=C(c1ccccc1)N1CCN(c2ccc([N+](=O)[O-])c(N3CCOCC3)c2)CC1 | -7.22% |
| Cc1cc([N+](=O)[O-])ccc1NCc1ccc2c(c1)OCCO2 | 5.37% |
| Cc1cc(C)c2c(=O)[nH]c(SCC(=O)Nc3ccc(N(C)C)cc3)nc2n1 | -2.77% |
| Cc1nc2ncnn2c(C)c1CCC(=O)NC(C)CCc1ccco1 (centres unmarked) | -8.57% |
| CCCc1c2c(cc3c(=O)cc(C(=O)OCC)oc13)CCCC2 | -0.971% |
| Cc1[nH]c2ccccc2c1/C=N/NC(=O)c1ccc(N)cc1 | 11.2% |
| Cc1cc(S(=O)(=O)Nc2nc(CN3CCOCC3)nc3sc4c(c23)CCCC4)ccc1F | -17.2% |
| CC1(c2nnc(Cc3ccccc3)o2)CC(c2ccccc2F)=NO1 (centres unmarked) | -12.6% |
| COc1cc2nc(SCC(=O)c3ccc(Br)cc3)n3nc(C)nc3c2cc1OC | -17.7% |
| O=C(OCC(=O)N1CCN(C(=O)c2ccco2)CC1)c1cc(-c2cccc(Br)c2)nc2ccccc12 | -19.6% |
| CC1(O)N(Cc2ccccc2)C(=O)OC12CCCCC2 (centres unmarked) | 9.89% |
| Cc1ccccc1NC(=O)C1CCCN(S(=O)(=O)c2ccc3c(c2)C(C)(C)C(=O)N3C)C1 (centres unmarked) | 6.82% |
| COc1ccc(NC(=O)c2cccc(Cn3cc(Br)c([N+](=O)[O-])n3)c2)c(C)c1 | -72% |
| Cc1ccc(Oc2nnc(-c3ccccc3)c3ccccc23)cc1 | -2.98% |

| Structure (SMILES) | hERG current change (%, negative = inhibition) at 10uM |
| --- | --- |
| Nc1ccccc1NC1=CC(=O)CC(c2ccco2)C1 (centres unmarked) | 10.4% |
| Cc1csc(=Nc2cccnc2)n1Cc1ccco1 | -0.17% |
| Cc1cc(C)nc(N2CCCC(C(=O)NCc3cccc(C(F)(F)F)c3)C2)n1 (centres unmarked) | 16.7% |
| COc1ccccc1N(C)S(=O)(=O)c1ccc(Cl)c(C(=O)Nc2ccncc2)c1 | -73.4% |
| CC(=O)N1CCCN(Cc2cn(-c3cccc(C)c3)nc2-c2cccc(F)c2)CC1 | -16.9% |
| COc1ccc(-c2csc3ncnc(N4CCN(c5ccc(OC)cc5)CC4)c23)cc1 | -11.2% |
| COc1ccc(S(=O)(=O)N2CCCCC2)cc1NC(=O)CN(Cc1ccco1)Cc1ccco1 | -23.7% |
| CNC(=O)NNC(=O)c1csc(Cc2c(Cl)sc3ccc(Cl)cc23)n1 | -52.1% |
| C=C(C)COc1ccc(-c2[nH]ncc2Oc2ccccc2OC)c(O)c1 | -55.2% |
| COc1ccc(S(=O)(=O)N(CC(=O)Nc2ccccc2C(=O)N2CCOCC2)c2ccc(F)cc2)cc1 | -57% |
| COc1ccc2nc(/C=N/NC(=O)[C@H](CCSC)NC(=O)OC(C)(C)C)ccc2c1 | -59.7% |
| Cc1ccc(C(=O)COC(=O)CNC(=O)Cc2ccccc2)cc1 | -2.44% |
| O=S(=O)(c1ccccc1)N1CCN(Cc2ccccc2)CC1 | 19.3% |
| O=C(Nc1ccnn1C1CCN(Cc2c(F)cccc2Cl)CC1)C1CCCC1 | -32.1% |
| Cc1ccc(CNC(=O)CCn2cc(-c3ccc(F)cc3)nc2-c2ccncc2)cc1 | -50.1% |
| COc1ccccc1Nc1nc(NCCO)nc(N)c1[N+](=O)[O-] | 2.88% |
| Cc1ccc(C(=O)N/C(=C\c2ccc(-c3ccc(Br)cc3)o2)C(=O)NCCCN(C)C)cc1 | -80.3% |
| COCCNS(=O)(=O)c1ccc2c(c1)Cc1cc(S(=O)(=O)NCCOC)ccc1-2 | -22.1% |
| CN(C)CCCN(C(=O)c1ccc(S(=O)(=O)N2CCc3ccccc3C2)cc1)c1nc2c(F)cccc2s1.Cl | 4.85% |
| Cc1ccc(-c2nc(CN(C)C(C3CC3)C3CC3)c(C)o2)cc1 | -56.6% |
